Most compounds without a hit are left out; they make up all but 15% or so of the library.
ALOX12 inh = inhibitors of human 12S-lipoxygenase ALOX12; purified 12hLO, xylenol orange hydroperoxide absorbance; Potency, µM (titrated, usually from 108 µM), hits mostly inhibitors; 580,000 tested, 1.1% active
Target sequence (P18054 whole entry, looked up): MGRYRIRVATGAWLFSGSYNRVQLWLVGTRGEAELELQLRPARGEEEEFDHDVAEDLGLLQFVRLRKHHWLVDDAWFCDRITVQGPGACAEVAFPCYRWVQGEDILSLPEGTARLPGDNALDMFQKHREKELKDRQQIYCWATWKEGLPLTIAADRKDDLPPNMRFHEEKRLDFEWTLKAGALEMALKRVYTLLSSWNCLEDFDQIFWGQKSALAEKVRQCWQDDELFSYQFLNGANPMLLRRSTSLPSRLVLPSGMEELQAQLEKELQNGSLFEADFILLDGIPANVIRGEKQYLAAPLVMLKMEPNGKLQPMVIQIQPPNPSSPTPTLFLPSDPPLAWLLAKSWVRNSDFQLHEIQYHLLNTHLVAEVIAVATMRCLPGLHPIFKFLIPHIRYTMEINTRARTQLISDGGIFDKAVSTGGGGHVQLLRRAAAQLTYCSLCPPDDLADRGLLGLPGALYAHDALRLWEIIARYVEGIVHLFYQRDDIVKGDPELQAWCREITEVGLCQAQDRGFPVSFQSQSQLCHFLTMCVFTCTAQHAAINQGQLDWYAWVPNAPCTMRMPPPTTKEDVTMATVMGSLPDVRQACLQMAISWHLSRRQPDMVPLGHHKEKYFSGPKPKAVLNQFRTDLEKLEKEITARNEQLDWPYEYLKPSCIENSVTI
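Purified human 12hLO at 150 nM in 25 mM Hepes, 0.01% Triton X-100, pH 7.0, preincubated 15 min at room temperature with compound. Reaction started with 40 uM arachidonic acid, 30 min at room temperature. Hydroperoxide measured by Fe-xylenol orange, 573/405 nm absorbance ratio.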
DT40 TDP1 CPT = DT40-hTDP1 cell growth loss with CPT | 420,000 tested, 12% active | chicken DT40 Tdp1-/-;hTDP1 cells + 20 nM CPT, ATP luminescence, 48 h | Potency, µM (highest dose often 46.2 µM), most hits filed as inhibitors | AID 686979; note: nearly all actives have a fitted effect of over 55% in size
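Cell growth measured by CellTiter-Glo luminescence after a minimum 48 h, 37 C compound exposure with 20 nM CPT in Tdp1-knockout DT40 cells stably expressing hTDP1, seeded 400/well; qHTS titration format.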
RORgamma inh = blocks mouse ROR gamma transcriptional activity. P51450. Drosophila S2 Gal4-RORgamma UAS-luciferase reporter, 20 h. Potency, µM (series often up to 53.6 µM), actives largely listed as inhibitors. 310,000 tested, 5.4% active. AID 2551; note: nearly all actives have a fitted effect of over 60% in size
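Read-out: Photinus luciferase luminescence; inhibitors lower reporter signal. Insect Schneider cells with Gal4-ROR gamma fusion under metallothionein promoter, UAS reporter; 700 uM final copper sulfate induction, 20 hr, ambient temperature.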
ELG1 repair inh = blocks ELG1-dependent DNA repair in HEK293T cells; Potency, µM (titrated, usually from 46.1 µM), actives largely listed as inhibitors; 330,000 tested, 2.3% active; AID 504467; HEK293T ELG1-luciferase reporter, luminescence, 16 h; DNA damage induced by 5-fluorouridine; note: nearly all actives have a fitted effect of over 55% in size
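In this reporter screen, reduction of luminescence relative to DMSO vehicle indicated activity. Compounds and 5-fluorouridine were added together to 2,000 cells per well, incubated for 16 hr at 37 °C, then developed with ONE-Glo.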
TDP1 cell noCPT = qHTS for Inhibitors of human tyrosyl-DNA phosphodiesterase 1 (TDP1): qHTS in cells in absence of CPT | DT40 Tdp1-/- hTDP1 cells, no CPT, ATP luminescence, 48 h | Potency, µM (top dose mostly 46.2 µM), usual class: inhibitors | 420,000 tested, 15% active | AID 686978, 2013; note: nearly all actives have a fitted effect of over 55% in size
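Growth kinetics read by CellTiter-Glo luminescence after ≥48 hr at 37 °C. Cells: DT40 Tdp1-/- stably carrying human TDP1, 400 per well, compound exposure in the absence of CPT (DMSO vehicle).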
Gal4-VP16 FLuc = counter-screen for ROR gamma inhibitors: Gal4-VP16 reporter; Drosophila S2 Gal4-VP16 UAS-luciferase, luminescence, 20 h; Potency, µM (top dose mostly 53.6 µM), hits mostly inhibitors; 310,000 tested, 3.5% active; AID 2546;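 note: Gal4-VP16 expression switched on by copper sulfate through the metallothionein promoter; nearly all actives have a fitted effect of over 50% in size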
Numbers stand for hits; 0 = inactive; ? = inconclusive; - = not tested or not shown; [ ] = another dose, or the depositor's remark. Calls come from the whole dose curve; as a rule, active = well fitted curve in the direction sought with a large enough effect; inconclusive = small, poorly fitted or top-dose-only effect, or another doubt; inactive = no such curve, though single readings can be large; an effect the other way counts as inactive or inconclusive.

SMILES	ALOX12 inh	DT40 TDP1 CPT	RORgamma inh	ELG1 repair inh	TDP1 cell noCPT	Gal4-VP16 FLuc
COc1cccc(C(=O)N2CCC3(CC2)NC(=O)N(c2ccccc2)N3)c1	6.31µM	-	-	-	-	-
CCN(CC)c1ccc(/C=N/NC(=O)c2cccc(S(=O)(=O)Nc3ccccc3OC)c2)c(O)c1	0	3.26µM	2.51µM	0	2.91µM	4.47µM
O=C(Cc1c(Cl)cccc1Cl)N1CCN(S(=O)(=O)c2cccs2)CC1	0	21µM	-	0	?	-
CCc1ccc(NC(=O)Cn2c(=O)nc(-c3ccccc3F)c3cc(Cl)ccc32)cc1	0	0	-	-	0	-
Fc1ccc(NC(=S)NCCc2ccc(Cl)cc2)cc1	0	?	1.12µM	?	23.1µM	3.16µM
O=C(O)C1(c2ccc(Cl)cc2)CCCCC1	0	-	-	-	-	-
O=C(CN1CCC(c2nc3ccccc3s2)CC1)N1CCCCC1	0	?	0	?	?	0
CCn1c(=O)c(C(=O)CN2CCc3ccccc32)c(N)n(Cc2ccccc2)c1=O	0	?	0	?	?	0
Cc1ccc(-n2c(C)cc(/C=c3/sc4nc5ccccc5n4c3=O)c2C)cc1	-	16.4µM	?	?	9.2µM	?
Cc1ccc2nc(-c3ccc(NC(=S)NCCC(C)C)cc3)sc2c1	0	0	-	-	?	-
Cc1ccnc(NC(=O)c2cccc(NC(=O)c3ccc(Cl)cc3)c2)c1	0	?	-	-	20.6µM	-
CCn1cc(S(=O)(=O)N2CCN(c3ccc(C(C)=O)cc3)CC2)cn1	0	-	-	-	-	-
Cc1nc(NCc2ccco2)c2oc3ccccc3c2n1	?	?	0	?	10µM	0[0.365 µM]
COc1ccc(N2CCN(C(=O)CSc3nnc4c(C)cc5ccccc5n34)CC2)cc1	0	16µM	0[10 µM]	23µM	13µM	0
CCOc1ccc(C(C)=O)cc1COC(=O)/C(=C\c1ccccc1)NC(C)=O	0	-	-	-	-	-
Cc1nc2ccc(N)cc2c(=O)n1Cc1ccc(Cl)cc1	?	0	0	0	0	0
COc1ccc(CNC(=O)c2ccc3c(=O)n(-c4ccccc4)c(=O)[nH]c3c2)cc1	-	0	0	0	0	0
CC(/C=C/c1ccccc1F)=N\NC(=O)c1ccc(Cl)cc1	0	14.6µM	0	0	14.6µM	0
Cc1ccc(-c2nc3ccccc3n2CCNC(=O)Nc2cccc(F)c2)cc1	0	-	-	-	-	-
CCCCOc1ccc(NC(=O)COc2ccc(CC)cc2)c2cccnc12	0	-	-	-	-	-
COc1ccc(N2CCN(C(c3cccs3)C(C)NC(=O)c3ccco3)CC2)cc1 (stereo not given)	0	?	?	?	?	0
CN1C(=O)CCCCC1C(=O)N1CCCCC1 (stereo not given)	0	-	-	-	-	-
COc1ccc2cc(COC(=O)C3CCN(S(=O)(=O)c4ccccc4F)CC3)ccc2c1	0	-	-	-	-	-
Cc1ccc2nc(-c3ccccc3)cc(C(=O)N3CCN(CC(=O)NC4CC4)CC3)c2c1	0	-	-	-	-	-
Cc1cccc(NC(=S)N/N=C/c2ccc3c(c2)OCO3)c1	?	?	0	0	?	0
SMILES	ALOX12 inh	DT40 TDP1 CPT	RORgamma inh	ELG1 repair inh	TDP1 cell noCPT	Gal4-VP16 FLuc
CCOC(=O)N1CCN(C(=O)c2ccc3c(c2)N(Cc2cccc(Cl)c2)C(=O)c2ccccc2S3=O)CC1 (stereo not given)	0	16.4µM	0	?	25.9µM	0
Cc1nc(NC(=O)C2CC(=O)N(Cc3ccccn3)C2)sc1C (stereo not given)	0	-	-	-	-	-
CN(C(=O)c1ccc2c(=O)n3c(nc2c1)CCCCC3)c1cccc(Cl)c1	0	23µM	?	0	23µM	0
NC(=O)Cn1c(=O)n(CCc2ccccc2)c(=O)c2c3c(sc21)CCCC3	0	0	0	0	0	0
CCc1ccccc1NC(=O)c1sc(-n2nc(C)c(Cl)c2C)nc1C	0	-	-	-	-	-
COc1cccc(C(NC(C)=O)c2nc(-c3cnn(C)c3)cs2)c1 (stereo not given)	?	?	-	-	0	-
O=C(C[C@H]1C/C=C\C[C@H](Cc2ccc(F)cc2)C(=O)O[C@@H](c2ccccc2)CNC1=O)N[C@H](CO)Cc1ccccc1	0	?	-	?	10.3µM	-
Cc1cc(C)nc(Nc2n[nH]c(-c3ccccc3Cl)n2)n1	0	0	?	?	0	0
CC(C)C(=O)Nc1c(C(=O)N2CCN(c3ccccc3F)CC2)oc2ccccc12	0	10.3µM	-	-	11.6µM	-
COc1ccc(CCC(C)(O)c2cc(-c3ccc(OC)cc3)no2)cc1 (stereo not given)	0	-	-	-	-	-
CCCc1ccc2oc(C(=O)NCCc3cnn(C)c3)c(C)c2c1	?	16.4µM	?	?	16.4µM	0
CCC(Sc1nncn2c1cc1sccc12)C(=O)Nc1cccc(OC)c1 (stereo not given)	0	?	-	-	23µM	-
O=C(c1ccc2c(c1)N(Cc1cccc(Cl)c1)C(=O)c1ccccc1S2=O)N1CCC(Cc2ccccc2)CC1 (stereo not given)	0	3.26µM	-	-	4.61µM	-
O=C(c1ccc2c(c1)N(Cc1cccc(Cl)c1)C(=O)c1ccccc1S2=O)N1CCN(c2cccc(C(F)(F)F)c2)CC1 (stereo not given)	0	16.4µM	-	-	10.3µM	-
CCCC(=O)NC(=S)Nc1cccc(NC(=O)c2ccccc2)c1	0	0	?	?	0	3.5µM
CCCC1=[N+](CC(=O)c2ccccc2)CCn2c(C)ccc21	0	2.91µM	0	0	2.06µM	0
Cc1sc(NC(=O)c2ccco2)c(C(c2ccccc2)N2CCC(C)CC2)c1C (stereo not given)	0	10µM	0	?	6.5µM	0
COc1cccc(Nc2nc(-c3sc(NC(=O)c4ccco4)nc3C)cs2)c1	6.31µM	?	0	?	23.1µM	0
C=C(C)Cn1c2ccc(NC(=O)NCC)cc2c(=O)n1C	0	0	-	-	0	-
C(=N\Nc1ncnc2ccccc12)/c1ccccc1	0	3.7µM	2.5µM	?	4.6µM	1µM
CCN(CC)c1cc(C)c2cc(NC(=O)c3cccc(F)c3)ccc2n1	0	?	-	-	23.1µM	-
Cc1cnnn1-c1cccc([N+](=O)[O-])c1	0	0	0	0	0	0
COc1ccc(Cc2nc3ccc(C(=O)NCc4cc(C)no4)cc3o2)cc1OC	0	?	?	0	?	?
CCc1c(C)sc(NC(=O)c2cc(CC(C)C)on2)c1C#N	0	0	0	0	0	0
COCC1(c2n[nH]c(C3CCOCC3)n2)CCC1	0	-	-	-	-	-
COc1cc(/C=C/C(=O)Nc2ccc(C)cc2)cc(OC)c1OC	0	?	?	?	16.4µM	0

Screening results: PubChem, National Center for Advancing Translational Sciences (NCATS)
